Assay outcomes: PubChem, several laboratories
rCAG binder – binds r(CAG) RNA repeats; 370,000 tested, 1.3% active; inhibition, % at 3 µM; AID 651821; r(CAG) RNA repeat, TO-PRO-1 dye displacement fluorescence;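 active = inhibition above the plate cutoff, the mean of all test compounds on that plate plus 3 SD, cut at about 35% in these data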;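 also: 0% = DMSO alone and 100% = 100 µM mitoxantrone as full dye displacement; higher means more dye released from RNA so lower well fluorescence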
APOBEC3A inh – inhibitors of human APOBEC3A DNA deaminase | AID 493011 | inhibition, % at 20 µM | P31941 | recombinant A3A, FAM/TAMRA ssDNA deamination fluorescence | 330,000 tested, 0.41% active;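 active = at least 40% inhibition at 20 µM here, with at most 30% in a related deaminase screen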;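 also: plate controls were A3A with DMSO for no effect and wells lacking A3A enzyme for full effect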
Target sequence (P31941 whole entry, looked up): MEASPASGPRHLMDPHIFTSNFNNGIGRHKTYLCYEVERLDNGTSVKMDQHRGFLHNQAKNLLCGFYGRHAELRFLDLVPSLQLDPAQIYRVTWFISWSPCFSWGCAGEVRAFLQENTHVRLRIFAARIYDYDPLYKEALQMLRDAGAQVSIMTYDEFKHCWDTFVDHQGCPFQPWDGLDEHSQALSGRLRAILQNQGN
ALR inh – blocks human ALR sulfhydryl oxidase activity. P55789. purified ALR, DTT oxidation, H2O2 HRP-luminol luminescence. inhibition, % (test concentration not listed). 290,000 tested, 3.8% active. AID 485317;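 active = mean replicate inhibition above about 79%, with every replicate also reaching it, limit read from the data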
Target sequence (P55789 whole entry, looked up): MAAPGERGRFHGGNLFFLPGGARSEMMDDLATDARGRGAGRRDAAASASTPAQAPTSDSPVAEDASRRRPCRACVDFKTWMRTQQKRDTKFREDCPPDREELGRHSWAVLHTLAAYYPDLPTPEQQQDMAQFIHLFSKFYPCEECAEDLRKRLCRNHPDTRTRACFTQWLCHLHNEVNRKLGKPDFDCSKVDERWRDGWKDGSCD
aDG glyco up – alpha-DG glycosylation activation; Pro5-aDG cells, alpha-DG glycosylation AlphaScreen (IIH6); 0% Pro5, 100% B10-LARGE cell signal; activation, % at 10 µM; 360,000 tested, 0.22% active; AID 624168;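 active = activation of at least 8% versus controls, or a plate z-score of at least 8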;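 also: Pro5 are CHO cells carrying HIG-tagged alpha-DG that lacks glycosylation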
PHOSPHO1 block – PHOSPHO1 (human) inhibition; Q8TCT1; recombinant PHOSPHO1, absorbance phosphatase assay; inhibition, % at 13.3 µM; 290,000 tested, 1.1% active; AID 1565; in the data active = inhibition above about 60%
A3G deaminase – inhibitors of human APOBEC3G DNA deaminase; recombinant A3G, ssDNA deamination FAM/TAMRA fluorescence; 330,000 tested, 0.28% active; inhibition, % at 20 µM; AID 493012; Q9HC16;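 active = inhibition of at least 40% at 20 µM, with no more than 30% in the related APOBEC3A deaminase screen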;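 also: plate controls were DMSO wells with A3G for no effect and wells lacking A3G enzyme for full effect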
An asterisk follows results filed as active; . = not tested or not shown. Hits are enriched below; roughly 5.4% of the tested compounds scored in any of these assays.

SMILES	rCAG binder	APOBEC3A inh	ALR inh	aDG glyco up	PHOSPHO1 block	A3G deaminase
Cc1ccc(NC(=O)Cc2c(C(=O)O)n(C)c3ccccc23)cc1F	27.2	-1.4	13.9	-0.2	-24.8	-5.8
Nc1ccc(N2CCN(c3ccccc3)CC2)c(F)c1	-3.1	-3.8	78.8*	0.2	37.0	-4.8
N#Cc1c(N)n(C2OC(CO)C(O)C2O)c2ncnc(N)c12 (configuration not stated)	-0.2	.	.	0.5	.	.
Cn1c(=O)[nH]c2c(Br)nccc21	1.0	.	.	.	.	.
CCOc1cc(/C=N/Nc2nc(=O)[nH]nc2C)ccc1O	1.4	-0.2	99.0*	0.2	22.8	-1.3
Cc1ccc(CCNC(=O)C2CCN(S(=O)(=O)c3ccc4c(c3)CCC(=O)N4)CC2)cc1	1.6	8.8	-2.4	0.0	-14.5	3.8
COC(=O)C(N)Cc1ccc(Cl)cc1 (configuration not stated)	2.2	0.5	-16.9	0.0	.	-2.1
O=C(Nc1c(Cl)cc(Cl)cc1C(=O)NCCN1CCOCC1)c1cccc([N+](=O)[O-])c1	-0.2	-1.0	99.4*	-0.1	51.8	-2.5
COc1cc(/C=C2/C(=O)N(c3ccc(Br)cc3)N=C2C)cc([N+](=O)[O-])c1O	.	-4.3	-9.1	.	42.2	-7.8
COc1ccc(C(C)c2cn(C)c3ccccc23)cc1 (configuration not stated)	5.0	.	.	.	.	.
Cn1c(SCC(=O)Nc2ccccc2-c2ccccc2)nnc1-c1ccccc1	2.0	.	.	.	.	.
CCN(CC)c1ccc(N=CN2CCOCC2)cc1	3.0	-0.4	98.4*	-0.2	9.6	-1.5
Cc1cccc(C)c1NC(=O)CSCC(=O)O	5.1	1.7	-2.8	0.1	-4.9	-4.0
CCN(CCNC(=O)C1CC(=O)N(CCc2ccccc2)C1)c1ccccc1 (configuration not stated)	-0.8	-5.8	99.4*	0.0	17.9	-0.1
CCOC(=O)Cc1cc(=O)n2[nH]c(-c3ccc(C)cc3)cc2n1	21.3	6.6	3.9	-0.1	12.8	4.2
FC(F)(F)c1ccc(Nc2nnnc3ccccc23)cc1	3.4	1.2	-37.9	0.4	60.9*	1.9
O=C(c1ccccc1F)N1CCN=C1SCc1cccnc1	-0.6	-4.8	99.8*	-0.1	4.7	-4.4
CCn1cnc2cc(NCc3ccc(N(C)C)cc3)ccc21	-4.8	6.0	98.4*	-0.2	-17.2	5.3
CCN1C(=O)/C(=C/c2ccc(C)s2)NC1=S	3.2	-2.5	9.6	0.0	76.4*	-3.6
Cc1[nH]c2ccccc2c1N=Nc1c(C)n(C)n(-c2ccccc2)c1=O	-3.7	-2.9	99.1*	-0.2	27.7	-6.2
COc1ccc(-n2cnnc2SCC(=O)c2cc(C)n(Cc3cccs3)c2C)cc1	-6.4	-0.8	1.5	0.3	49.2	-2.3
COc1cc(/C=N\NC(=O)C2CC3C=CC2C3)ccc1O (configuration not stated)	-1.5	-1.2	99.6*	-0.2	4.7	1.2
C=CCN1C(=O)[C@@H](CC(=O)N2CCOCC2)[C@]2(C(=O)OCC)CCCCC/C=C/12	7.6	.	.	.	.	.
O=C(c1cc(Cl)ccc1F)N1CCCC(c2nc(-c3cccs3)no2)C1 (configuration not stated)	2.0	.	.	.	.	.
COc1cc(CNc2ncc(-c3ccc(Br)cc3)n2C)cc(OC)c1O	3.4	-11.1	85.6*	0.1	20.1	-8.5
SMILES	rCAG binder	APOBEC3A inh	ALR inh	aDG glyco up	PHOSPHO1 block	A3G deaminase
CN(C)C(CNC(=O)CN1C(=O)NC2(CCc3ccccc32)C1=O)c1ccco1 (configuration not stated)	-1.0	-0.4	99.6*	0.2	-7.2	-1.0
COc1ccccc1Nc1c2c(nc3ccc(N)cc13)CCCC2	3.0	-1.6	99.1*	-0.1	27.4	-2.8
Cc1occc1C(=O)NCc1ccc(C(=O)O)o1	1.8	9.8	20.0	-0.1	15.0	0.9
COc1ccc2[nH]c(C)c(CCN3C(=O)C4C5C=CC(C5)C4C3=O)c2c1 (configuration not stated)	9.3	1.9	96.3*	-0.1	-7.3	5.0
COc1cc(/C=N/N2C(=O)CSC2=S)cc(Br)c1O	18.4	.	.	0.0	-97.7	.
CC(=O)NC1C(=O)N=C(SC(C)C(=O)Nc2cccc(Cl)c2)NC1=O (configuration not stated)	2.7	-1.9	97.7*	0.1	-13.1	-4.6
CCOC(=O)c1[nH]c(C)c(C(=O)N2CCN(c3ccc(OC)cc3)CC2)c1C	-3.8	2.2	75.0	-0.1	-3.9	3.3
CC(=N\Nc1ccccc1)/C(=N/O)C(=O)Nc1ccccc1	7.3	-5.5	97.4*	-0.3	18.3	-6.9
CC(COc1ccc(C#N)c(F)c1)CN1CCC(C(O)(c2ccccc2)c2ccccc2)CC1 (configuration not stated)	3.6	.	.	.	.	.
